According to the supplement of paper PMC10646978:
± gives the standard deviation.

Tests used:
Settings in all cases: modulator concentration 10 µM
[1] = system: RAW-Dual (murine macrophage reporter line); test: NF-kB reporter (SEAP) activity fold change vs agonist alone; higher = enhanced NF-kB activity
Outline: (§1)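 Overnight stimulation with a PRR agonist followed pre-incubation for 1 hour at 37 °C with compound at 10 μM final. This was done in RAW-Dual murine macrophage reporter cells seeded at 50 000 per well in 384-well plates. NF-κB (SEAP, QUANTI-Blue absorbance at 620 nm) and IRF (Lucia luciferase, QUANTI-Luc luminescence) were read from the supernatant. Each reporter's fold change relative to the mean agonist-only control on the same plate was averaged over replicate plates.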

[2] = system: RAW-Dual (murine macrophage reporter line); test: IRF reporter (Lucia luciferase) activity fold change vs agonist alone; higher = enhanced IRF activity
Outline: as §1

[3] = system: RAW-Dual (murine macrophage reporter line); test: viability score (confluency relative to resting cells, overnight) (fraction); higher = more viable, active = viable (0.7 or more)
Outline: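 RAW-Dual macrophages in 384-well plates were incubated overnight with compound, final concentration 10 μM. Confluency images from IncuCyte were processed in IncuCyte software into two masks covering all imaged wells. The viability score is each well's confluency relative to resting cells, and a compound met the cutoff when both masks exceeded 70% of resting cells.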

[4] = agonist: CpG ODN 1826 0.5 ug/mL

Row | Structure (SMILES) | NF-kB reporter [1, 4] | NF-kB reporter ([1]; agonist: LPS 0.1 ug/mL) | NF-kB reporter ([1]; agonist: MPLA […]) | IRF reporter ([2]; agonist: 3'3'-cGAMP 10 ug/mL) | IRF reporter ([2]; agonist: LPS 0.1 ug/mL) | IRF reporter ([2]; agonist: MPLA […]) | viability score [3]
1 | CCS(=O)(=O)N1CC(CC#N)(n2cc(-c3ncnc4[nH]ccc34)cn2)C1 | 0.943 ± 0.099 | 1.13 ± 0.091 | 2.88 ± 0.17 | 0.189 ± 0.016 | 0.338 ± 0.035 | 0.517 ± 0.07 | 0.506 (inactive)
2 | CCC(=O)Nc1ccc(C(=O)NN=Cc2ccc(C#N)cc2)cc1 | 1.04 ± 0.094 | 1.03 ± 0.081 | 0.913 ± 0.064 | 0.972 ± 0.03 | 1.53 ± 0.22 | 1.11 ± 0.23 | 1.01 (active)
3 | O=c1c2ccccc2n(Cc2nc(-c3ccc(F)c(F)c3)no2)c(=O)n1C1CC1 | 0.84 ± 0.076 | 1.21 ± 0.096 | 0.923 ± 0.11 | 0.995 ± 0.074 | 1.04 ± 0.074 | 1.07 ± 0.15 | 0.971 (active)
4 | O=C(Nc1ccc([N+](=O)[O-])cc1Cl)c1ccc([N+](=O)[O-])cc1 | 0.961 ± 0.083 | 1.07 ± 0.069 | 0.937 ± 0.06 | 0.937 ± 0.032 | 1.48 ± 0.11 | 1.23 ± 0.3 | 1.01 (active)
5 | Cc1cc(C)n(-c2ccc(=O)n(CCNS(=O)(=O)c3ccccc3F)n2)n1 | 1.08 ± 0.09 | 1.08 ± 0.086 | 0.937 ± 0.049 | 1.01 ± 0.059 | 1.2 ± 0.081 | 1.13 ± 0.11 | 1 (active)
6 | O=C(NC(=S)Nc1ccc2[nH]c(=O)[nH]c2c1)c1ccc(Cl)cc1 | 0.958 ± 0.082 | 1.13 ± 0.075 | 0.95 ± 0.042 | 0.94 ± 0.17 | 1.03 ± 0.043 | 0.994 ± 0.22 | 1 (active)
7 | COc1ccc(C2CC(=O)C(=Cc3c[nH]c4ccccc34)C(=O)C2)cc1 (centres undefined) | 0.91 ± 0.055 | 1.04 ± 0.11 | 0.905 ± 0.08 | 0.76 ± 0.04 | 1.25 ± 0.11 | 1.1 ± 0.13 | 0.991 (active)
8 | O=C(NC1CCCCC1)N(Cc1cnc2ccccn12)c1ccccc1 | 1.01 ± 0.1 | 1.14 ± 0.088 | 1.15 ± 0.059 | 0.997 ± 0.044 | 1.06 ± 0.053 | 1.05 ± 0.16 | 0.995 (active)
9 | OC(C(=NN=C(c1ccccc1)C(O)c1ccccc1)c1ccccc1)c1ccccc1 (centres undefined) | 0.662 ± 0.072 | 1.14 ± 0.072 | 1.03 ± 0.063 | 1.14 ± 0.038 | 1.48 ± 0.11 | 1.45 ± 0.19 | 0.974 (active)
10 | Cl.NCCCC(N)(C(=O)O)C(F)F.O (centres undefined) | 1.06 ± 0.25 | 1.09 ± 0.065 | 1.2 ± 0.18 | 0.922 ± 0.035 | 1.3 ± 0.15 | 1.19 ± 0.15 | 0.994 (active)
11 | CCc1cccc2c3c([nH]c12)C(CC)(CC(=O)O)OCC3 (centres undefined) [Prestw-231] | 0.957 ± 0.25 | 0.995 ± 0.066 | 1.19 ± 0.15 | 0.926 ± 0.039 | 1.24 ± 0.15 | 1.32 ± 0.24 | 0.989 (active)
12 | O=C1CSC(=S)N1c1ccc(Cl)cc1 | 0.606 ± 0.049 | 0.665 ± 0.077 | 0.854 ± 0.059 | 0.389 ± 0.059 | 0.673 ± 0.03 | 0.869 ± 0.11 | 0.988 (active)
13 | Cc1cccc(-c2nn3c(c2-c2ccnc4ccc(C(N)=O)cc24)CCC3)n1 | 1.08 ± 0.046 | 1.22 ± 0.1 | 1.46 ± 0.12 | 0.903 ± 0.042 | 0.976 ± 0.16 | 1.12 ± 0.28 | 0.99 (active)
14 | COc1ccccc1OCC(O)CN1CCN(CC(=O)Nc2c(C)cccc2C)CC1 (centres undefined) | 0.99 ± 0.087 | 0.943 ± 0.089 | 1.06 ± 0.056 | 0.967 ± 0.092 | 0.996 ± 0.061 | 0.936 ± 0.078 | 1 (active)
15 | O=c1oc2c(O)c(O)cc3c(=O)oc4c(O)c(O)cc1c4c23 | 1.05 ± 0.32 | 0.944 ± 0.051 | 0.963 ± 0.1 | 0.85 ± 0.055 | 1.11 ± 0.12 | 1.1 ± 0.22 | 0.997 (active)
16 | CCCC(CCC)C(N)=O | 1.09 ± 0.093 | 0.95 ± 0.083 | 0.999 ± 0.023 | 1.08 ± 0.17 | 1.04 ± 0.12 | 0.983 ± 0.19 | 0.996 (active)
17 | CCCc1cc(=O)oc2cc(OCC(=O)OC)c(Cl)cc12 | 1.1 ± 0.09 | 0.967 ± 0.13 | 1.03 ± 0.041 | 0.96 ± 0.13 | 1.04 ± 0.1 | 1.09 ± 0.18 | 0.998 (active)
18 | CCCC1=NN2C(=N)C(=Cc3cccc(OCc4ccccc4F)c3)C(=O)N=C2S1 | 0.983 ± 0.12 | 0.999 ± 0.1 | 0.972 ± 0.061 | 0.964 ± 0.064 | 1.6 ± 0.16 | 1.17 ± 0.097 | 1.01 (active)
19 | Cc1cccc(OCCCOc2cccc3cccnc23)c1C | 0.735 ± 0.068 | 0.895 ± 0.055 | 1.07 ± 0.1 | 0.974 ± 0.053 | 1.44 ± 0.083 | 1.7 ± 0.22 | 0.978 (active)
20 | Cc1cccc(C(=O)N2CCCC(c3nnc(CC(C)(C)C)o3)C2)c1 (centres undefined) | 0.877 ± 0.037 | 0.942 ± 0.16 | 1.35 ± 0.08 | 0.924 ± 0.043 | 1.33 ± 0.3 | 1.36 ± 0.47 | 0.944 (active)
21 | CC(=O)SCC(Cc1ccccc1)C(=O)NCC(=O)OCc1ccccc1 (centres undefined) | 1.01 ± 0.075 | 0.997 ± 0.07 | 0.99 ± 0.045 | 0.967 ± 0.08 | 0.76 ± 0.027 | 0.785 ± 0.087 | 1 (active)
22 | O=C(Nc1ccc(Cl)cc1)C(Sc1ccccc1)c1ccccc1 (centres undefined) | 0.994 ± 0.11 | 1.02 ± 0.1 | 0.926 ± 0.065 | 0.989 ± 0.037 | 1.38 ± 0.26 | 1 ± 0.081 | 1.02 (active)
23 | COc1ccc(CCC(=O)NCc2nc(N(C)C)nc(N3CCCCC3)n2)cc1 | 0.8 ± 0.074 | 1.11 ± 0.11 | 0.881 ± 0.033 | 0.801 ± 0.029 | 1.01 ± 0.078 | 0.661 ± 0.12 | 1 (active)
24 | COc1ccc(C(=O)Nc2cccc([N+](=O)[O-])c2)cc1I | 1.03 ± 0.083 | 1.01 ± 0.071 | 0.95 ± 0.081 | 0.801 ± 0.037 | 1.02 ± 0.13 | 1.04 ± 0.23 | 0.997 (active)
25 | COc1ccc(C(C)NC(=O)c2[nH]nnc2-c2ccc(F)cc2)cc1 (centres undefined) | 1.17 ± 0.066 | 0.983 ± 0.14 | 1.01 ± 0.054 | 0.669 ± 0.026 | 1.01 ± 0.094 | 0.958 ± 0.15 | 0.997 (active)
26 | CCOC(=O)C(CCCOc1c(C)cc(Cl)cc1C)C(=O)OCC | 0.961 ± 0.078 | 0.909 ± 0.069 | 1.08 ± 0.086 | 0.985 ± 0.04 | 0.95 ± 0.045 | 1.22 ± 0.17 | 0.997 (active)
27 | O=C(O)CCCNC(=O)c1cccc([N+](=O)[O-])c1 | 1.06 ± 0.14 | 1.11 ± 0.082 | 0.983 ± 0.036 | 0.986 ± 0.14 | 1.11 ± 0.11 | 1.05 ± 0.19 | 1 (active)
